# What was measured:
# Assay in all cases: DAPPL (digital affinity profiling via proximity ligation, sequencing); 10 mM Tris-HCl pH 7.5, 50 mM NaCl, 1 mM DTT, 4% glycerol, room temperature, 30 min; GST-TFs on glutathione beads, 16-mer random dsDNA library, 0.1% formaldehyde crosslink after washing; high values mean tight binding
# FLI1 = target: T1, FLI1 (Homo sapiens, UniProt Q01543 1-452); conditions: protein: recombinant; tags: N-terminal GST; dsDNA, one strand shown
# T1 sequence: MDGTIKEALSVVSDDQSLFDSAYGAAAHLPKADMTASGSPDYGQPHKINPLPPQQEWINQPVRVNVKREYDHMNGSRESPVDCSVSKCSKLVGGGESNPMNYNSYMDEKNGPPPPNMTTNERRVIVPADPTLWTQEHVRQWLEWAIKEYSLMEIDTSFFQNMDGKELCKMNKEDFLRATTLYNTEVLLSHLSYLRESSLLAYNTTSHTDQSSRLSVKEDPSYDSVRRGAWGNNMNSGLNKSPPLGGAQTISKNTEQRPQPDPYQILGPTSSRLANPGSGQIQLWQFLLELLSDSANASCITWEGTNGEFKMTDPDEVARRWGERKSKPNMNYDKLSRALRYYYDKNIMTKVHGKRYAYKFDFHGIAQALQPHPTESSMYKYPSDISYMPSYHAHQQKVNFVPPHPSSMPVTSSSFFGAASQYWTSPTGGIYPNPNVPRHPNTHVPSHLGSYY
# Summary of the method: (§1)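 A tag-only sample was pooled with DNA-barcoded human transcription factors that had been expressed in yeast as GST fusions and captured on glutathione beads. The pools were incubated for 30 min at room temperature with 200 nmole of a random double-stranded 16-mer DNA library in Tris/NaCl/DTT/glycerol buffer, then washed, crosslinked with 0.1% formaldehyde, proximity-ligated (BsaI/T4 ligase, 1 h, 37 °C), PCR-amplified and sequenced on an Illumina NextSeq500. Binding signal is each hexamer's read frequency for a factor divided by its frequency for the tag-only sample.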
# ELK1 = target: T2, ELK1 (Homo sapiens, UniProt P19419 1-428); conditions: protein: recombinant; tags: N-terminal GST; dsDNA, one strand shown
# T2 sequence: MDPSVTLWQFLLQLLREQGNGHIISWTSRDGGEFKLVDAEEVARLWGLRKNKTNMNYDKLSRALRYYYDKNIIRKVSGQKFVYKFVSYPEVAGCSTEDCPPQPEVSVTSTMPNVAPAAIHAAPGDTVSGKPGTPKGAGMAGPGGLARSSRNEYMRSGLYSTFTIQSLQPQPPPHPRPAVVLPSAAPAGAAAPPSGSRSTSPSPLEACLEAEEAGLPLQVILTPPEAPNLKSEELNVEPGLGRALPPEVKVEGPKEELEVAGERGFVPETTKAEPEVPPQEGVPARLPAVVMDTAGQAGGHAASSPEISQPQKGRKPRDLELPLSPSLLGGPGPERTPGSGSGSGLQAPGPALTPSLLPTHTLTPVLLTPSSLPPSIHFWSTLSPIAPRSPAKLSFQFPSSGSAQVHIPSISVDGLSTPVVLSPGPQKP
# Summary of the method: as §1
# GABPA = target: T3, GABPA (Homo sapiens, UniProt Q06546 1-454); conditions: protein: recombinant; tags: N-terminal GST; dsDNA, one strand shown
# T3 sequence: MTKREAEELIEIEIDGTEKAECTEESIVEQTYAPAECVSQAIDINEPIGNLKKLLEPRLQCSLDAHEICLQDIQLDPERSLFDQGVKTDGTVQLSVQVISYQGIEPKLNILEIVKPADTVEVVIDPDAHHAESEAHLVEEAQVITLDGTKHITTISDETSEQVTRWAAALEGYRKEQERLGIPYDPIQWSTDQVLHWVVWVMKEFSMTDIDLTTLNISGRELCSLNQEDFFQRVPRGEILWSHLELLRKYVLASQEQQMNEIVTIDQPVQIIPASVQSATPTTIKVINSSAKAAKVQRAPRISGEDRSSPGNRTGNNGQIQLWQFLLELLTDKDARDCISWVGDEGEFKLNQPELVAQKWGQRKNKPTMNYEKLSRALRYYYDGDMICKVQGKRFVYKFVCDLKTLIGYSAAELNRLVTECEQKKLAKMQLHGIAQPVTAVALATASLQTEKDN
# Summary of the method: as §1
# ERG = target: T4, ERG (Homo sapiens, UniProt P11308 1-479); conditions: protein: recombinant; tags: N-terminal GST; dsDNA, one strand shown
# T4 sequence: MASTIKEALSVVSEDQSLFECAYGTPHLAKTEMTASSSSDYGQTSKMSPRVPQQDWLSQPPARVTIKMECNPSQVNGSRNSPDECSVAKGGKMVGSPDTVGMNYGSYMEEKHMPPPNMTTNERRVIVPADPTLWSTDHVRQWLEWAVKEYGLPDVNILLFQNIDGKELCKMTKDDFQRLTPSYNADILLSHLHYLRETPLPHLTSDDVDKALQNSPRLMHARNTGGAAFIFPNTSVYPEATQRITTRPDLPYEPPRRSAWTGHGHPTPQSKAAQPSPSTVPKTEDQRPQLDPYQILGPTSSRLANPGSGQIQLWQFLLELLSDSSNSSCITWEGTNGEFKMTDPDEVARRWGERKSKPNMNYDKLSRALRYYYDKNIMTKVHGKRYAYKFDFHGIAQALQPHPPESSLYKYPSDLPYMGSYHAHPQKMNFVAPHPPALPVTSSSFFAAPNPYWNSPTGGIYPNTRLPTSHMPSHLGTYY
# Summary of the method: as §1
# ELF1 = ELF1 (Homo sapiens, UniProt P32519 1-619); conditions: protein: recombinant; tags: N-terminal GST; dsDNA, one strand shown
# Summary of the method: as §1
# EHF = target: T5, EHF (Homo sapiens, UniProt Q9NZC4 1-300); conditions: protein: recombinant; tags: N-terminal GST; dsDNA, one strand shown
# T5 sequence: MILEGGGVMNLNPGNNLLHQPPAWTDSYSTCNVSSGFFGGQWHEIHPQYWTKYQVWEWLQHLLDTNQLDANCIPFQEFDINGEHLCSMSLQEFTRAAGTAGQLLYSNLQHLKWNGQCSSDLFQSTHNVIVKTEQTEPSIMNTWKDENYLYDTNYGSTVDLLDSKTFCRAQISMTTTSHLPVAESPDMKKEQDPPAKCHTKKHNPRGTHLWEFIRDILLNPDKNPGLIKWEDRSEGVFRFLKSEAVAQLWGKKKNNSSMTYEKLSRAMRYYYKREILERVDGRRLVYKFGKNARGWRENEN
# Summary of the method: as §1
# SPI1 = SPI1 (Homo sapiens, UniProt P17947 1-270); conditions: protein: recombinant; tags: N-terminal GST; dsDNA, one strand shown
# Summary of the method: as §1
# SPIB = SPIB (Homo sapiens, UniProt Q01892 1-262); conditions: protein: recombinant; tags: N-terminal GST; dsDNA, one strand shown
# Summary of the method: as §1
# ELK3 = target: T6, ELK3 (Homo sapiens, UniProt P41970 1-407); conditions: protein: recombinant; tags: N-terminal GST; dsDNA, one strand shown
# T6 sequence: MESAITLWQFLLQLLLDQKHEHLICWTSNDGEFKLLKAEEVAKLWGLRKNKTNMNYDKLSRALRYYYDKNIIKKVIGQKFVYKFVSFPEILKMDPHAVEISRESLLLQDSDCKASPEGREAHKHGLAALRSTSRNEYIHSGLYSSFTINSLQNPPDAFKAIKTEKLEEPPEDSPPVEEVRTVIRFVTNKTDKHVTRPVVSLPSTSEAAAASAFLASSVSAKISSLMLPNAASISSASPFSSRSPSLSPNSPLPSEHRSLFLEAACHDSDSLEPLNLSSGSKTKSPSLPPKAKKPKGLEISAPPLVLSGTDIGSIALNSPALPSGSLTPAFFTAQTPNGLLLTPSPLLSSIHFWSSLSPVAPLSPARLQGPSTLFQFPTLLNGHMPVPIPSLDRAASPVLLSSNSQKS
# Summary of the method: as §1
# FEV = target: T7, FEV (Homo sapiens, UniProt Q99581 1-238); conditions: protein: recombinant; tags: N-terminal GST; dsDNA, one strand shown
# T7 sequence: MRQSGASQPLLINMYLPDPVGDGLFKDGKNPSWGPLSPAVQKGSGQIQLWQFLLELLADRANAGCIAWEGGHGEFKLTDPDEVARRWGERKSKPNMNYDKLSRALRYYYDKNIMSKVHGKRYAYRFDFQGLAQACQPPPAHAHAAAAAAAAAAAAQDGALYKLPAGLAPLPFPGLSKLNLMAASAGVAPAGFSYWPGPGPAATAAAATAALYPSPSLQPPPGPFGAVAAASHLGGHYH
# Summary of the method: as §1
# ETV5 = ETV5 (Homo sapiens, UniProt P41161 1-510); conditions: protein: recombinant; tags: N-terminal GST; dsDNA, one strand shown
# Summary of the method: as §1
# HSF1 = HSF1 (Homo sapiens, UniProt Q00613 1-529); conditions: protein: recombinant; tags: N-terminal GST; chain copies: 3; dsDNA, one strand shown
# Summary of the method: as §1
# SPIC = target: T8, SPIC (Homo sapiens, UniProt Q8N5J4 1-248); conditions: protein: recombinant; tags: N-terminal GST; dsDNA, one strand shown
# T8 sequence: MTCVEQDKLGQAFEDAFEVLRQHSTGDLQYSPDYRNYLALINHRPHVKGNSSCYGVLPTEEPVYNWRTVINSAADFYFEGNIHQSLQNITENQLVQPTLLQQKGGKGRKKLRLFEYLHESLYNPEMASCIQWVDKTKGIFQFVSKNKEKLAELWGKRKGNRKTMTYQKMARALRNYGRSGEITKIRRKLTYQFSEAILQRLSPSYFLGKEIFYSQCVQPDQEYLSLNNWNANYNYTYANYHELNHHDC
# Summary of the method: as §1
# ELF4 = ELF4 (Homo sapiens, UniProt Q99607 1-663); conditions: protein: recombinant; tags: N-terminal GST; dsDNA, one strand shown
# Summary of the method: as §1
# ELK4 = target: T9, ELK4 (Homo sapiens, UniProt P28324-2 1-405); conditions: protein: recombinant; tags: N-terminal GST; dsDNA, one strand shown
# T9 sequence: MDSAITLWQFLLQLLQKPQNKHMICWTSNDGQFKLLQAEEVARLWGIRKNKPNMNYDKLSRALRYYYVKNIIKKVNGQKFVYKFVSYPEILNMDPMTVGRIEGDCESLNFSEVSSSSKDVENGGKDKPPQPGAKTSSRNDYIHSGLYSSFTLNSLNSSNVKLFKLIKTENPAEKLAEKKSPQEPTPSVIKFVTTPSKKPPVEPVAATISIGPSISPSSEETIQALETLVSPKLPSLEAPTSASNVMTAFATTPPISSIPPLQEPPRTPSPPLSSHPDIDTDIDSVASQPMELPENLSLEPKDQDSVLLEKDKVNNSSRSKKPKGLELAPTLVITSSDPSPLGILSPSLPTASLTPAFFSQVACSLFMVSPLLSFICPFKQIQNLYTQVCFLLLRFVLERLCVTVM
# Summary of the method: as §1
# ETV2 = target: T10, ETV2 (Homo sapiens, UniProt O00321 1-342); conditions: protein: recombinant; tags: N-terminal GST; dsDNA, one strand shown
# T10 sequence: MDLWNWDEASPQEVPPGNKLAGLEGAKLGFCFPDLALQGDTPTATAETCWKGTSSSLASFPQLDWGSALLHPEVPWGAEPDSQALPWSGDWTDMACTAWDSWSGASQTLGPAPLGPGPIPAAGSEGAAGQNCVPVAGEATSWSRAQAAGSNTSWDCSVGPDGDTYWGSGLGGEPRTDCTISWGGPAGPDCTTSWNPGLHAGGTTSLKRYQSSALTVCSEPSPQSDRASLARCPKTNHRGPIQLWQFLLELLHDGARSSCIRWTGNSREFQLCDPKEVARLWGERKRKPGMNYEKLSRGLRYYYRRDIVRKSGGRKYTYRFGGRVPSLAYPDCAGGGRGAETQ
# Summary of the method: as §1
# ELF3 = target: T11, ELF3 (Homo sapiens, UniProt P78545 1-371); conditions: protein: recombinant; tags: N-terminal GST; dsDNA, one strand shown
# T11 sequence: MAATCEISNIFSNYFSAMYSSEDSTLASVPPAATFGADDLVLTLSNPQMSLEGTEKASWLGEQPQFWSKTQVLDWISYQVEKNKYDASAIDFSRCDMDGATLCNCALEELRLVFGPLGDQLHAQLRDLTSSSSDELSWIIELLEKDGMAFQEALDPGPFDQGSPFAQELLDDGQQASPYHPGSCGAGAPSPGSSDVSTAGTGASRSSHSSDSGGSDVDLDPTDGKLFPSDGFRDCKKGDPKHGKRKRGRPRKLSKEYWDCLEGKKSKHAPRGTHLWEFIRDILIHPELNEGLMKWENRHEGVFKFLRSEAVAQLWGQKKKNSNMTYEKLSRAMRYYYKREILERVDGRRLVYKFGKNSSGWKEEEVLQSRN
# Summary of the method: as §1
# CRX = CRX (Homo sapiens, UniProt O43186 1-299); conditions: protein: recombinant; tags: N-terminal GST; dsDNA, one strand shown
# Summary of the method: as §1
# ETV1 = ETV1 (Homo sapiens, UniProt P50549 1-477); conditions: protein: recombinant; tags: N-terminal GST; dsDNA, one strand shown
# Summary of the method: as §1
# HSF1, sequence (Q00613 whole entry): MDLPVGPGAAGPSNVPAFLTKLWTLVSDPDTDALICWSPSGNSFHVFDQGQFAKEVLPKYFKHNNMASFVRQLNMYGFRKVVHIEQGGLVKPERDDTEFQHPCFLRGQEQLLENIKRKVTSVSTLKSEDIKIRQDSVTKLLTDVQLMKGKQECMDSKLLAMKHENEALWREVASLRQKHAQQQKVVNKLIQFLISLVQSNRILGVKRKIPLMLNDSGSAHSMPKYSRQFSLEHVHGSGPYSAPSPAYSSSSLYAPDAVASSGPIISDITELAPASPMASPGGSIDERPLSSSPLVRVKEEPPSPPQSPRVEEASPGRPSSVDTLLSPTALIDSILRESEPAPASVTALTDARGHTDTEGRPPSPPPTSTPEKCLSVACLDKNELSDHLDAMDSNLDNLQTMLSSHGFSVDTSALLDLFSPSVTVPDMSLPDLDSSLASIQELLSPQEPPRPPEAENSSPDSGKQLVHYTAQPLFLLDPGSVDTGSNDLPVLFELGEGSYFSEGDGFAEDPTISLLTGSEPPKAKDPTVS
# ELF1, sequence (P32519 whole entry): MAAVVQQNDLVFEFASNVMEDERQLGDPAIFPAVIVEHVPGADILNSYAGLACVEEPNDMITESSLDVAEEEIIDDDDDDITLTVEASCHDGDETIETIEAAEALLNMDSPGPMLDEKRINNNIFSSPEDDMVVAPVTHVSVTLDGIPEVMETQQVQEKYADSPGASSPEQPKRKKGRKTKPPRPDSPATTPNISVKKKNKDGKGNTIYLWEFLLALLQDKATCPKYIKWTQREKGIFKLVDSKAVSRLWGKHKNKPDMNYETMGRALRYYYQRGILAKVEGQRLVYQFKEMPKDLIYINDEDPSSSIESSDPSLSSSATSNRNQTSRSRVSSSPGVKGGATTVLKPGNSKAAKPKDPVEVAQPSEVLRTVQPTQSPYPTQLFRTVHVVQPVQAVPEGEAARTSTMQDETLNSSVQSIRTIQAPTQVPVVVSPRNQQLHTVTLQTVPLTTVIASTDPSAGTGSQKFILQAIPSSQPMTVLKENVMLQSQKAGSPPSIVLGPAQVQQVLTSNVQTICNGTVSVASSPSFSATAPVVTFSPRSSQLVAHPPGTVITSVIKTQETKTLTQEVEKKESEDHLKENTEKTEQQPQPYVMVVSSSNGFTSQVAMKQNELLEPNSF
# SPIB, sequence (Q01892 whole entry): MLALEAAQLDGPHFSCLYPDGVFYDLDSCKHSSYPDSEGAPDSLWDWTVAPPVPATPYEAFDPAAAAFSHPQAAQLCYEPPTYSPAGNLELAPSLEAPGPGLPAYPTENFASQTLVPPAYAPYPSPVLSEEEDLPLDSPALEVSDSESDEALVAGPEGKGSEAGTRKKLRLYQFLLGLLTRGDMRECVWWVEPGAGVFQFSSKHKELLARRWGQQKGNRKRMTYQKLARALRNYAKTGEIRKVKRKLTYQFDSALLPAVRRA
# ELF4, sequence (Q99607 whole entry): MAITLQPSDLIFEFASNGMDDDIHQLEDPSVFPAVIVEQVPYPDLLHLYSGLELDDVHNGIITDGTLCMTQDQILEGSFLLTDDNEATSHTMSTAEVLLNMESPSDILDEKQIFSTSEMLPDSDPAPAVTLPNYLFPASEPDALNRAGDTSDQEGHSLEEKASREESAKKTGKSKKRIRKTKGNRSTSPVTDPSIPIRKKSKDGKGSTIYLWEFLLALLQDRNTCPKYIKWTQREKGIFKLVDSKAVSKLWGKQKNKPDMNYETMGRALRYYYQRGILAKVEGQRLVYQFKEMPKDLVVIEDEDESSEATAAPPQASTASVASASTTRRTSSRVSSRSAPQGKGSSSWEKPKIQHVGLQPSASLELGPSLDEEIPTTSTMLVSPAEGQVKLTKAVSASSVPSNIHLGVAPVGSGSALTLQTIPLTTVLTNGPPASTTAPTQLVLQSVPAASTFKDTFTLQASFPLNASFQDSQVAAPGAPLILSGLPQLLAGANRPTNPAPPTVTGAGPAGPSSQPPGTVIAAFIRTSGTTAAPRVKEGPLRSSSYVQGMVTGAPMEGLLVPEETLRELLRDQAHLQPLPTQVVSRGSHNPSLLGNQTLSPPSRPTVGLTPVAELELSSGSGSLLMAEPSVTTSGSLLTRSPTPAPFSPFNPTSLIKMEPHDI
# ETV1, sequence (P50549 whole entry): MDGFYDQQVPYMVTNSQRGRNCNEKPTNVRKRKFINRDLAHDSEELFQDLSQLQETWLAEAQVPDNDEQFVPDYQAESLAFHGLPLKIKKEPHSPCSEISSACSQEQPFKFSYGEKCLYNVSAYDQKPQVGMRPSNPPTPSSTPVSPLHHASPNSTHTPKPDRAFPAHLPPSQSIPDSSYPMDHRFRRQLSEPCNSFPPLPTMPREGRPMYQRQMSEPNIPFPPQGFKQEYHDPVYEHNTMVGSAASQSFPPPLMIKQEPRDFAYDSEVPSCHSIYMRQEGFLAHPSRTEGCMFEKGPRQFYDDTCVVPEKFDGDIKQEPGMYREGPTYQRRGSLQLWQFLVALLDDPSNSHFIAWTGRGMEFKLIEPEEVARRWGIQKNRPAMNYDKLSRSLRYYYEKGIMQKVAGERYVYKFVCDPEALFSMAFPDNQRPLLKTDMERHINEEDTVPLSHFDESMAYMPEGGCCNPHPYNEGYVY
# ETV5, sequence (P41161 whole entry): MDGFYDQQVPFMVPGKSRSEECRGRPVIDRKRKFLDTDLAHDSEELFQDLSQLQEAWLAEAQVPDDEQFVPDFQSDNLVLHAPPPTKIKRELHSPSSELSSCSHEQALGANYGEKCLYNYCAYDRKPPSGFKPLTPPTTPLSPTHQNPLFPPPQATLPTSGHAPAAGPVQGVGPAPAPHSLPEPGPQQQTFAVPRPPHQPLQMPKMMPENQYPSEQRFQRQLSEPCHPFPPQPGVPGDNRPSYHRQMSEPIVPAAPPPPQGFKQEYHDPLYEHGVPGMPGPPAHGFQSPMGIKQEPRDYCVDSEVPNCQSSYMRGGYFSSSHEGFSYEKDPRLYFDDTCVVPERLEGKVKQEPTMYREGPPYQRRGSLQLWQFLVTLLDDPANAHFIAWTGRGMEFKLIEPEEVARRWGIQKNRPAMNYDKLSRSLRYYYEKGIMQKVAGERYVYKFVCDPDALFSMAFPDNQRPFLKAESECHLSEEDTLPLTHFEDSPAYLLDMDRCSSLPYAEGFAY
# CRX, sequence (O43186 whole entry): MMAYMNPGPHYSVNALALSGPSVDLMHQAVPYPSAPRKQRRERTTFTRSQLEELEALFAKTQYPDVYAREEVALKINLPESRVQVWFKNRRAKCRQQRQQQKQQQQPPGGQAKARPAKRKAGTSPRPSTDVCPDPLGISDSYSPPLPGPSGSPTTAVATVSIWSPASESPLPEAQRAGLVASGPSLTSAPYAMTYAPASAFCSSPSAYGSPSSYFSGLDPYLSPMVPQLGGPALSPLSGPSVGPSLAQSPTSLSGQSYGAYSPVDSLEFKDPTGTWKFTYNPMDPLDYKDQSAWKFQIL
sequence,measurement,setting,value
ATACTA,binding signal,FLI1,"1.16 fold enrichment (6-mer frequency, TF over GST control)"
same,binding signal,ELK1,"1.11 fold enrichment (6-mer frequency, TF over GST control)"
same,binding signal,GABPA,"1.25 fold enrichment (6-mer frequency, TF over GST control)"
same,binding signal,ERG,"1.17 fold enrichment (6-mer frequency, TF over GST control)"
same,binding signal,ELF1,"1.21 fold enrichment (6-mer frequency, TF over GST control)"
same,binding signal,EHF,"1.22 fold enrichment (6-mer frequency, TF over GST control)"
same,binding signal,SPI1,"1.13 fold enrichment (6-mer frequency, TF over GST control)"
same,binding signal,SPIB,"1.22 fold enrichment (6-mer frequency, TF over GST control)"
same,binding signal,ELK3,"1.06 fold enrichment (6-mer frequency, TF over GST control)"
same,binding signal,FEV,"1.13 fold enrichment (6-mer frequency, TF over GST control)"
same,binding signal,ETV5,"1.13 fold enrichment (6-mer frequency, TF over GST control)"
same,binding signal,HSF1,"1.34 fold enrichment (6-mer frequency, TF over GST control)"
same,binding signal,SPIC,"1.1 fold enrichment (6-mer frequency, TF over GST control)"
same,binding signal,ELF4,"1.19 fold enrichment (6-mer frequency, TF over GST control)"
same,binding signal,ELK4,"1.19 fold enrichment (6-mer frequency, TF over GST control)"
same,binding signal,ETV2,"1.14 fold enrichment (6-mer frequency, TF over GST control)"
same,binding signal,ELF3,"1.08 fold enrichment (6-mer frequency, TF over GST control)"
same,binding signal,CRX,"1.38 fold enrichment (6-mer frequency, TF over GST control)"
same,binding signal,ETV1,"1.1 fold enrichment (6-mer frequency, TF over GST control)"

# Source: paper PMC7862700, “An all-to-all approach to the identification of sequence-specific readers for epigenetic DNA modifications on cytosine”
